Results taken from PubChem BioAssay AID492953 (The Scripps Research Institute Molecular Screening Center, 2010).
In all, about 340,000 compounds went through this assay and about 4,200 (1.2%) were called active. The list comes from a sample in which actives are over-represented; it also holds similar structures and randomly drawn compounds. Unmarked numbers belong to inactive results.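 Rule for the calls: active = inhibition above the mean of all tested compounds plus 3 SD (cut at about 24% in these data); inactive = the rest.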

Biological target: Platelet-activating factor acetylhydrolase IB subunit alpha2 (Homo sapiens) (UniProt P68402)
Sequence (P68402 whole entry, looked up): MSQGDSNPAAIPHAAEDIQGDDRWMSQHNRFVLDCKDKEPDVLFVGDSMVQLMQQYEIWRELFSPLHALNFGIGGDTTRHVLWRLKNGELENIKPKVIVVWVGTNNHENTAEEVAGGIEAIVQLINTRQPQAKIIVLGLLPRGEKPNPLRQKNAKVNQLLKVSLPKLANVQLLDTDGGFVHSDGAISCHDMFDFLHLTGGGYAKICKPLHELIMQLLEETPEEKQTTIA
Test: PAFAH1B2 enzyme inhibitors, primary screen, biochemical, fluorescence polarization, human (AID 492953);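 note: 0% = enzyme with DMSO and 100% = wells lacking PAFAH1B2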
Settings: recombinant PAFAH1B2, FP-rhodamine activity probe, at 3.39 µM, active compounds read high

SMILES	inhibition
Cc1ccc(S(=O)(=O)N(CCCN(C)C)Cc2ccc3c(c2)OCO3)cc1	1.52%
COc1ccc(Br)cc1/C=N/Nc1ccc(S(=O)(=O)Nc2ccccc2C(=O)O)cc1[N+](=O)[O-]	4.57%
Clc1ccc2c(c1)C1=C(C(c3ccncc3)O2)C(c2ccc(Br)cc2)n2ncnc2N1 (stereo unspecified)	2.64%
COc1ccccc1N1CCN(S(=O)(=O)c2ccc3c(c2)NC(=O)CS3)CC1	-1.51%
CCC(C)[C@H]1COCCS(=O)(=O)N1Cc1ccc(C)cc1 (stereo partly specified)	7.04%
O=c1ccc2c(-c3ccccc3S(=O)(=O)O)c3ccc(O)c(O)c3oc-2c1O	26.6% (active)
COc1ccccc1C(=O)NCC(=O)NCCSc1ccc(Br)cc1	27.3% (active)
O=C(Nc1ccccc1)Oc1cccc2cccnc12	3.18%
CCc1ccc2[nH]c(=O)c(Cc3ccccc3)c(O)c2c1	24.7% (active)
O=C(CCC(=O)c1ccccc1)NCc1cccc(C(F)(F)F)c1	2.04%
O=C(O)c1cc(S(=O)(=O)N(Cc2ccccc2)c2cccc(C(F)(F)F)c2)ccc1Cl	28.5% (active)
COc1ccc(S(=O)(=O)N2CCOCC2)cc1C(=O)NC1CCCCC1	2.51%
CCCCc1nc2cc(C(=O)NCCc3cnn(C)c3)ccc2o1	-4.49%
COc1ccc(-c2cc(C(=O)NC(Cc3c[nH]c4ccccc34)C(=O)O)c(C)o2)cc1OC (stereo unspecified)	9.21%
C=CCn1c(C(C)NC(=O)CC)nc2ccccc21 (stereo unspecified)	0.58%
COc1cccc(CC(=O)OCC(=O)NCc2ccc3c(c2)OCO3)c1	8.95%
CCOc1ccc(NC(=O)CSc2nc3ccccc3c(=O)n2Cc2cccs2)cc1	6.05%
COc1ccc(-c2cc(=O)oc3cc(OCC(=O)N[C@@H](Cc4c[nH]c5ccccc45)C(=O)O)ccc23)cc1	4.23%
CC(C)COc1ccc(C(=O)OCC(=O)NCCC2=CCCCC2)cc1	2.59%
CC1=C(C(=O)OCC2CCCCC2)C(c2ccc(F)cc2)NC(=O)N1 (stereo unspecified)	9.14%
CC(=O)N1CCN(S(=O)(=O)c2cccc(C(=O)NC3CCC(C)CC3)c2)CC1 (stereo unspecified)	5.89%
O=C(NCC(c1cccs1)N1CCOCC1)c1cc(Cl)ccc1[N+](=O)[O-] (stereo unspecified)	5.77%
CCOC(=O)[C@H]1[C@H]2COc3ccccc3[C@@H]2N2C(=O)CN(Cc3ccccc3)C(=O)[C@@]12C	-3.13%

SMILES	inhibition
O=S1(=O)CCO[C@H]2Cc3ccccc3[C@H]2N1Cc1ccccc1	27.8% (active)
O=C(CCC(=O)N1CCN(S(=O)(=O)c2ccc(Cl)cc2)CC1)NCc1cccc(C(F)(F)F)c1	26.5% (active)
CC(NC(=O)CC1SC(N)=NC1=O)c1ccccc1 (stereo unspecified)	3.61%
COc1ccccc1CCNC(=O)C1CCN(C(=O)/C=C/c2ccccc2)CC1	10.8%
NC(=O)COc1ccc(/C=N/NC(=O)C2CCCN2S(=O)(=O)c2ccc(Cl)cc2)cc1 (stereo unspecified)	2.71%
CCCCC1S/C(=N/N=C/c2cccs2)NC1=O (stereo unspecified)	8.36%
COc1ccc(CNCCCNCc2ccc(OC)c(OC)c2)cc1OC	2.53%
Cc1nn(-c2ncccn2)c2c1C(=O)CC(C)(C)C2Br (stereo unspecified)	3.5%
CC(=O)Nc1ccc(S(=O)(=O)NCCc2ccccc2)cc1	3.04%
CCOCCOC(=O)C1=C(C)NC(=O)NC1c1ccc2c(c1)OCO2 (stereo unspecified)	-0.7%
Oc1[nH]c2ccc(Br)cc2c1N=Nc1nn[nH]n1	73.3% (active)
CCOCc1nnc(NC(=O)CSc2ccc(C)cc2)s1	-28.2%
Cc1cc(Br)ccc1SCC(=O)OCC(=O)NCc1ccc2c(c1)OCO2	25.2% (active)
O=C1/C(=C\c2ccc([N+](=O)[O-])cc2)CS(=O)(=O)C/C1=C/c1ccc([N+](=O)[O-])cc1	-2.78%
C=CCn1c(-c2ccc3[nH]c(C)c(C)c3c2)n[nH]c1=S	-1.88%
O=C(Nc1ccc(F)cc1)C1CCCN(S(=O)(=O)c2ccc(-n3cnnn3)cc2)C1 (stereo unspecified)	0.34%
COc1ccc(OCC(=O)NCCS(=O)(=O)N2CCN(c3ccc(F)cc3)CC2)cc1	-1.87%
Cc1nn(-c2ccc(F)cc2)c(Cl)c1/C=C(/CCC(=O)O)c1nc2ccccc2s1	4.71%
O=C1CCN(C(=S)NCCc2ccccc2)CC1	1.71%
Nc1scc(-c2ccncc2)c1Cl	89.9% (active)
O=C(NCCc1c[nH]c2ccc(Cl)cc12)c1ccc([N+](=O)[O-])cc1	3.76%
CCOc1cc(/C=N/NC(=O)c2cccc(S(=O)(=O)N3CCOCC3)c2)ccc1OCC(=O)N(C)C	2.5%
Cc1ccnc(SCC(=O)Nc2cccc(S(=O)(=O)N3CCOCC3)c2)n1	1.16%
